Measured values from PubChem BioAssay (Tox21).
Where “and” joins values, the source holds several entries; their conditions need not be identical. Equal entries are not always repeated. A number with no mark means an inactive call. Records with an inconclusive call do not appear. Where a call stands in place of a potency, no number is given. Calls of active or inactive are those of the source. Unless noted, the call rests on the fitted dose curve; in most records, active means well fitted curve in the direction sought with a large enough effect in the repeat runs; inconclusive means weak or mixed curves; inactive means no such curve, though single readings can be large; an effect the other way counts as inactive or inconclusive.

What was measured:
[1] = qHTS assay for small molecule agonists of the p53 signaling pathway (AID 651631; calls by dose curve; further: nearly all actives have a fitted effect of over 15% in size; further: potency means the concentration at half of the fitted maximal effect)
Procedure, shortened: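 HCT-116 cells carrying a stable p53 response element–beta-lactamase reporter were plated, rested 5 h at 37 °C, then exposed to compound in DMSO for 16 h at 37 °C; reporter activity was read as FRET substrate fluorescence after 2 h at room temperature.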

[2] = qHTS assay for small molecules that induce genotoxicity in human embryonic kidney cells expressing luciferase-tagged ATAD5 (AID 651632); further: nearly all actives have a fitted effect of over 15% in size
Procedure, shortened: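 Increased luciferase signal from ATAD5-tagged reporter cells indicates DNA-damage-driven ATAD5 induction. HEK293T cells are treated for 16 hr at 37C before detection with Amplite.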

[3] = qHTS assay for small molecule agonists of the p53 signaling pathway - cell viability (AID 651633; calls by dose curve; further: nearly all actives have a fitted effect of over 30% in size; further: potency means the concentration at half of the fitted maximal effect)
Procedure, shortened: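 p53RE-bla cells were treated with compound for 16 hours at 37 C. Cytotoxicity was then measured as CellTiter-Glo luminescence after 30 min at room temperature.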

[4] = qHTS assay for small molecules that induce genotoxicity in human embryonic kidney cells expressing luciferase-tagged ATAD5 - cell viability (AID 651634; calls by dose curve; further: nearly all actives have a fitted effect of over 25% in size; further: potency means the concentration at half of the fitted maximal effect)
Procedure, shortened: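 Cytotoxicity counterscreen in HEK293T cells bearing an ATAD5-luciferase reporter: live-cell protease activity measured by CellTiter-Fluor fluorescence after 15.5 hr compound exposure.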

[5] = qHTS assay for small molecule disruptors of the mitochondrial membrane potential (AID 720635); further: potency means the concentration at half of the fitted maximal effect
Procedure, shortened: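 HepG2 cells exposed to compound 1 hr at 37C, then Mito-MPS dye 30 min. Ratio read of aggregate (540/590 nm) versus monomer (490/535 nm) fluorescence.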

[6] = qHTS assay to test for compound auto fluorescence at 590 nm (red) in HepG2 cells (AID 720674); further: potency means the concentration at half of the fitted maximal effect
Procedure, shortened: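 Fluorescence at 590 nm emission following 540 nm excitation was recorded from HepG2 wells one hour after compound transfer, with DMSO-only wells as vehicle and Rose Bengal sodium equivalency as the scale.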

[7] = qHTS assay to test for compound auto fluorescence at 535 nm (green) in HepG2 cells (AID 720675); further: potency means the concentration at half of the fitted maximal effect
[8] = qHTS assay to test for compound auto fluorescence at 460 nm (blue) in HEK293 cells (AID 720678); further: potency means the concentration at half of the fitted maximal effect
Procedure, shortened: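 Blue read-out at excitation 405 nm and emission 460 nm follows overnight compound exposure of HEK293 cells at 37C in 5% CO2. Activity is given as auto fluorescence equivalency to triamterene.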

[9] = qHTS assay to test for compound auto fluorescence at 590 nm (red) in HEK293 cells (AID 720679); further: potency means the concentration at half of the fitted maximal effect
Procedure, shortened: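 Red channel, Ex/Em 540/590nm; signal expressed as equivalency to Rose Bengal sodium. HEK293, 2,000 cells/well, 10% dialyzed FBS; 23 nL compound pinned after 4-5 hr attachment; overnight 37C/5% CO2 before reading.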

[10] = qHTS assay for small molecule disruptors of the mitochondrial membrane potential - cell viability (AID 720634; calls by dose curve; further: nearly all actives have a fitted effect of over 20% in size; further: potency means the concentration at half of the fitted maximal effect)
Procedure, shortened: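 After overnight attachment at 37 C, HepG2 cells received compound or DMSO vehicle for 1 hr. Viability is then taken from ATP-driven luminescence following a 30 min room-temperature CellTiter-Glo step.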
Tags describe the fitted curve by direction and shape or compound fluorescence and quenching.

SMILES | Potency [1] | Potency [2] | Potency [3] | Potency [4] | Potency [5] | Potency [6] | Potency [7] | Potency [8] | Potency [9] | Potency [10]
CNC(=O)c1cc(Oc2ccc(NC(=O)Nc3ccc(Cl)c(C(F)(F)F)c3)cc2)ccn1 | 5.96 µM (active) | inactive | 5.96 µM (active) | 16.8 µM (active) | 0.88 µM (active) | inactive | inactive | inactive | inactive | 
C(=C/c1ccccc1)/c1ccccc1 | inactive | inactive | inactive | inactive |  | inactive | inactive | inactive | inactive | inactive
O=C1OC(=O)c2cccc3cccc1c23 | inactive | inactive | inactive | inactive | 2.76 µM (active) | inactive | inactive | inactive | inactive | inactive
COc1cc(C=C2CCC/C(=C\c3ccc(O)c(OC)c3)C2=O)ccc1O | 11.9 µM (active) | inactive | 16.8 µM (active) | 23.7 µM (active) | 4.95 µM (active) | inactive | inactive | inactive | inactive | 
O=S(=O)(O)CCCN1CCOCC1 | inactive | inactive | inactive | inactive | inactive | inactive | inactive | inactive | inactive | inactive
O=C(Nc1ccc(Cl)c(Cl)c1)c1cc(Cl)cc(Cl)c1O | 3.06 µM (active) | inactive | 0.273 µM (active) | 4.86 µM (active) | 0.137 µM (active) | inactive | inactive |  | inactive | 1.37 µM (active)
CCN=c1cc2oc3cc(NCC)c(C)cc3c(-c3ccccc3C(=O)OCC)c-2cc1C | 48.4 µM (active) | inactive | 60.9 µM (active) and 15.4 µM (active) | 9.65 µM (active) and 6.86 µM (active) |  | 3.55 µM (active) and 3.98 µM (active) | 39.8 µM (active) and 35.5 µM (active) | inactive | 4.47 µM [fluorescent] (active) and 6.31 µM [fluorescent] (active) | inactive
COC(=O)CC#N | inactive | inactive | inactive | inactive | inactive | inactive | inactive | inactive | inactive | inactive
CCCCCCCCCCCCCCCC | inactive | inactive | inactive | inactive | inactive | inactive | inactive | inactive | inactive | inactive
NC(=O)c1ccccc1N | inactive | inactive | inactive | inactive | inactive | inactive | inactive |  | inactive | inactive
CCOC(=O)COc1ccc(C)cc1 | inactive | inactive | inactive | inactive | inactive | inactive | inactive | inactive | inactive | inactive
O=C(O)CC(=O)O | inactive | inactive | inactive | inactive |  | inactive | inactive | inactive | inactive | inactive
C=CC(=C)CCC=C(C)C | inactive | inactive | inactive | inactive |  | inactive | inactive | inactive | inactive | inactive
CCC(C)(C)c1cc(O)c(C(C)(C)CC)cc1O | 54.5 µM (active) | inactive | 43.3 µM (active) | 48.6 µM (active) | 4.86 µM (active) | inactive | inactive | inactive | inactive | inactive
N[C@@H](CSSC[C@H](N)C(=O)O)C(=O)O | inactive | inactive | inactive | inactive |  | inactive | inactive | inactive | inactive | inactive
CCCCCCCCCCCC(=O)N(CC)CC | inactive | inactive |  | inactive | inactive | inactive | inactive | inactive | inactive | inactive
COC(=O)NCCC[Si](OC)(OC)OC | inactive | inactive |  | inactive |  | inactive | inactive | inactive | inactive | inactive
Nc1ccc2cc3ccc(N)cc3nc2c1 | 3.35 µM (active) and 3.06 µM (active) | inactive |  |  | 2.66 µM (active) and 1.22 µM (active) | inactive | 12.6 µM (active) | 12.6 µM [fluorescent] (active) | inactive | inactive
NCCCCCCNCCCCCCN |  | inactive | inactive | inactive | inactive | inactive | inactive | inactive | inactive | inactive
CN(C)CCCN1c2ccccc2Sc2ccc(C(F)(F)F)cc21 | 11.9 µM (active) | inactive | 29.8 µM (active) |  |  | inactive | inactive | inactive | inactive | 
CCCCCCOc1ccc(O)cc1 | 24.3 µM (active) |  | inactive | inactive | 12.2 µM (active) | inactive | inactive | inactive | inactive | 
